Inconclusive results are not listed. Where a call stands in place of a potency, no number is given. A number with no mark means an inactive call. Calls of active or inactive are those of the source. Calls follow the shape of the full dose curve.

In the first assay the target is Thyrotropin receptor (Homo sapiens) (UniProt P16473). As to the kind of experiment: qHTS assay to identify small molecule agonists of the thyroid stimulating hormone receptor (TSHR) signaling pathway (AID 1224843). Also: nearly all actives have a fitted effect of over 45% in size. The settings on record: TSHR-HEK293 cells, cAMP HTRF, agonist mode, 30 min; series mostly up to 92.4 µM. A digest of the protocol: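 Cell line HEK293 with TSHR; density 800/well. Exposure 30 min RT. Readout HTRF cAMP (cAMP-d2/anti-cAMP-cryptate), 1 h RT before reading.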
Thyrotropin receptor (Homo sapiens), sequence (P16473 whole entry, looked up): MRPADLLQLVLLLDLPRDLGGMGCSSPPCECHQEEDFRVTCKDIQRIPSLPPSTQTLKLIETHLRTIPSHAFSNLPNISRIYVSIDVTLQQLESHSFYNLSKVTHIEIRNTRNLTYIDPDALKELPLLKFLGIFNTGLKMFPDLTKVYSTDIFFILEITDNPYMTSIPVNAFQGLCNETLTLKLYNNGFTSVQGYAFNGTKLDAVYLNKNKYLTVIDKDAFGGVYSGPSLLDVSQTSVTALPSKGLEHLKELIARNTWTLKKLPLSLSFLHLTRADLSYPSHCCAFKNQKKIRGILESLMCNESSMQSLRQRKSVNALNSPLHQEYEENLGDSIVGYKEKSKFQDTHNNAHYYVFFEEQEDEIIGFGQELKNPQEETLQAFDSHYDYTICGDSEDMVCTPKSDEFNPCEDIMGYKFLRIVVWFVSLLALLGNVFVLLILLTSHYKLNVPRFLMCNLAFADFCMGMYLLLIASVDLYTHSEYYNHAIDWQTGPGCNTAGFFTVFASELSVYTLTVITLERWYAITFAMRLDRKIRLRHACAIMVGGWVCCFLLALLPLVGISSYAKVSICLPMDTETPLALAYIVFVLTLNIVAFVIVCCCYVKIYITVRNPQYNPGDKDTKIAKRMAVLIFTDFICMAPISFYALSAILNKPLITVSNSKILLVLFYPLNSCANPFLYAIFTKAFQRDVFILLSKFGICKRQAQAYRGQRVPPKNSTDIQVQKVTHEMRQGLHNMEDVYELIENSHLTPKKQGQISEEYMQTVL
Consider `COC(C)(C)OC`, for which the Potency result is “inactive”.

Regarding `CC(C)(C)C(O)/C=C/c1ccc2c(c1)OCO2` (stereo unspecified), the Potency entry is “inactive”.

`CCCCCCCCCCCCCOC(=O)CCSCCC(=O)OCCCCCCCCCCCCC`: the activation is -1.63% [at 19 µM].

Consider `O=C(O)CN1C(=O)c2cccc3cccc(c23)C1=O`, for which the Potency result is “inactive”.

On to `CCCCCC`, for which the Potency result was “inactive”.

Consider `COC(OC)OC`, for which the Potency entry was “inactive”.

With `CC1=C2[C@@H]([C@H](C)CC[C@H]2/C=C(\C)C(=O)O)[C@H](O)C1`, the Potency result is “inactive”.

`Cc1ccc(NC(=O)N(C)C)cc1NC(=O)N(C)C`: the Potency entry was “inactive”.

Take `CNC1CCCN(c2c(F)cc3c(=O)c(C(=O)O)cn(C4CC4)c3c2OC)C1` (stereo unspecified): the Potency result is “inactive”.

With `COc1ccc(-n2nc(C(F)F)cc2-c2ccc(S(C)=O)cc2)cc1` (stereo unspecified), the Potency entry is “inactive”.

With `Cc1oc(=O)oc1COC(=O)[C@@H]1N2C(=O)[C@@H](NC(=O)[C@H](N)c3ccccc3)[C@H]2SC1(C)C`, the Potency result was “inactive”.

Turning to `CNCc1ccc(NC(=O)c2c[nH]c3c2C(=O)CCC3)cc1`, the Potency entry was “inactive”.

Regarding `NC(=O)c1ccccc1[N+](=O)[O-]`, the Potency result is “inactive”.

On to `CN=C(N)NC(=O)Nc1c(C)cccc1C`, for which the Potency result was “inactive”.

`CC(=O)Oc1cccc(O)c1`: the Potency entry was “inactive”.

As to `N[C@@H](Cc1cc(I)c(O)c(I)c1)C(=O)O`, the Potency result is “inactive”.

On to `CCC1CCC(CCC(=O)O)C1` (stereo unspecified), for which the Potency entry is “inactive”.

As for `CCOc1ncc(F)c(=O)[nH]1`, the Potency result was “inactive”.

`CC(C)CC(O)CC(C)C`: the Potency entry is “inactive”.

For the compound `C=Cc1ccc(OC(C)=O)cc1`, the Potency entry is “inactive”.

Regarding `CC(C)c1ccc(C#N)cc1`, the Potency result is “inactive”.

On to `SCCc1cnccn1`, for which the Potency entry is “inactive”.

In the case of `CCCCCCC(O)CCCCCCCCCCC(=O)OC` (stereo unspecified), the Potency entry is “inactive”.

As to `CCCCC(CC)COS(=O)(=O)O` (stereo unspecified), the Potency result is “inactive”.

`Nc1ccn([C@H]2CS[C@@H](CO)O2)c(=O)n1`: the Potency result is “inactive”.

As for `Cc1ccc(Nc2c(F)cccc2Cl)c(CC(=O)O)c1`, the Potency entry was “inactive”.

Turning to `CCCCCCCCCCCCCC(=O)OCC(O)CO` (stereo unspecified), the Potency result was “inactive”.

Consider `COc1ccc(/C=C/C(=O)c2ccc(OC)cc2OC)cc1`, for which the Potency entry was “inactive”.

Turning to `O=C(O)c1ccc(O)cc1O`, the Potency entry was “inactive”.

For the compound `CCOC(=O)c1ccc(NC(=O)CN2CCCCC2)cc1`, the Potency entry is “inactive”.

For the compound `ClC1=C(Cl)C1(Cl)Cl`, the Potency result was “inactive”.

Consider `CC(C)(C)CCCCCCOC(=O)c1ccccc1C(=O)OCCCCCCC(C)(C)C`, for which the Potency result was “inactive”.

In the case of `CCNc1nc(N)nc(Cl)n1`, the Potency result is “inactive”.

For `C1=CCC2CC=CC2C1` (stereo unspecified), the Potency entry was “inactive”.

`O=C(NS(=O)(=O)/C=C/c1ccccc1)c1ccc(F)cc1Cl`: the Potency entry was “inactive”.

In the case of `CS(=O)(=O)c1ccc([C@@H](C[C@H]2CCC(=O)C2)C(=O)Nc2cnccn2)cc1Cl`, the Potency result is “inactive”.

In the case of `O=[N+]([O-])c1ccc2ncccc2c1`, the Potency result is “inactive”.

For `COC1CCC=CO1` (stereo unspecified), the Potency result was “inactive”.

Test system in the next assay: not listed separately
As to the kind of experiment: qHTS assay to identify small molecule agonists of the hypoxia (HIF-1) signaling pathway - cell viability counter screen (AID 1224844). Also: nearly all actives have a fitted effect of over 50% in size. To be noted: HRE-bla ME-180 viability, CellTiter-Glo luminescence, 17 h; series mostly up to 76.8 µM. A digest of the protocol:
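HRE-bla ME-180 cells in medium with 0.5% dialyzed FBS were preincubated 5 hrs at 37C, exposed to compounds for 17 hrs, then viability was read as CellTiter-Glo luminescence after 30 min at room temperature, in the reporter wells.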
Consider `COC(C)(C)OC`, for which the Potency result was “inactive”.

Take `CC(C)(C)C(O)/C=C/c1ccc2c(c1)OCO2` (stereo unspecified): the Potency result was “inactive”.

Regarding `CCCCCCCCCCCCCOC(=O)CCSCCC(=O)OCCCCCCCCCCCCC`, the activity change, negative = cytotoxicity was 4.03% [at 15.8 µM].

Regarding `O=C(O)CN1C(=O)c2cccc3cccc(c23)C1=O`, the Potency entry was “inactive”.

As for `CCCCCC`, the Potency entry is “inactive”.

`COC(OC)OC`: the Potency entry is “inactive”.

Turning to `CC1=C2[C@@H]([C@H](C)CC[C@H]2/C=C(\C)C(=O)O)[C@H](O)C1`, the Potency result is “inactive”.

`Cc1ccc(NC(=O)N(C)C)cc1NC(=O)N(C)C`: the Potency entry is “inactive”.

`CNC1CCCN(c2c(F)cc3c(=O)c(C(=O)O)cn(C4CC4)c3c2OC)C1` (stereo unspecified): the Potency result is “inactive”.

On to `COc1ccc(-n2nc(C(F)F)cc2-c2ccc(S(C)=O)cc2)cc1` (stereo unspecified), for which the Potency entry is “inactive”.

On to `Cc1oc(=O)oc1COC(=O)[C@@H]1N2C(=O)[C@@H](NC(=O)[C@H](N)c3ccccc3)[C@H]2SC1(C)C`, for which the Potency entry was “inactive”.

`CNCc1ccc(NC(=O)c2c[nH]c3c2C(=O)CCC3)cc1`: the Potency result is “inactive”.

Take `NC(=O)c1ccccc1[N+](=O)[O-]`: the Potency entry was “inactive”.

For the compound `CN=C(N)NC(=O)Nc1c(C)cccc1C`, the Potency result is “inactive”.

For `CC(=O)Oc1cccc(O)c1`, the Potency result was “inactive”.

As for `N[C@@H](Cc1cc(I)c(O)c(I)c1)C(=O)O`, the Potency result is “inactive”.

With `CCC1CCC(CCC(=O)O)C1` (stereo unspecified), the Potency entry is “inactive”.

On to `CCOc1ncc(F)c(=O)[nH]1`, for which the Potency result was “inactive”.

As to `CC(C)CC(O)CC(C)C`, the Potency entry is “inactive”.

On to `C=Cc1ccc(OC(C)=O)cc1`, for which the Potency result is “inactive”.

Consider `CC(C)c1ccc(C#N)cc1`, for which the Potency entry is “inactive”.

Regarding `SCCc1cnccn1`, the Potency result is “inactive”.

Take `CCCCCCC(O)CCCCCCCCCCC(=O)OC` (stereo unspecified): the Potency result is “inactive”.

Consider `CCCCC(CC)COS(=O)(=O)O` (stereo unspecified), for which the Potency result is “inactive”.

For the compound `Nc1ccn([C@H]2CS[C@@H](CO)O2)c(=O)n1`, the Potency entry was “inactive”.

Turning to `Cc1ccc(Nc2c(F)cccc2Cl)c(CC(=O)O)c1`, the Potency entry was “inactive”.

`CCCCCCCCCCCCCC(=O)OCC(O)CO` (stereo unspecified): the Potency entry was “inactive”.

As to `COc1ccc(/C=C/C(=O)c2ccc(OC)cc2OC)cc1`, the Potency entry was “inactive”.

Turning to `O=C(O)c1ccc(O)cc1O`, the Potency entry was “inactive”.

With `CCOC(=O)c1ccc(NC(=O)CN2CCCCC2)cc1`, the Potency result was “inactive”.

Turning to `ClC1=C(Cl)C1(Cl)Cl`, the Potency result was “inactive”.

Regarding `CC(C)(C)CCCCCCOC(=O)c1ccccc1C(=O)OCCCCCCC(C)(C)C`, the Potency result was “inactive”.

Regarding `CCNc1nc(N)nc(Cl)n1`, the Potency entry was “inactive”.

For the compound `C1=CCC2CC=CC2C1` (stereo unspecified), the Potency entry was “inactive”.

As for `O=C(NS(=O)(=O)/C=C/c1ccccc1)c1ccc(F)cc1Cl`, the Potency entry is “inactive”.

Take `CS(=O)(=O)c1ccc([C@@H](C[C@H]2CCC(=O)C2)C(=O)Nc2cnccn2)cc1Cl`: the Potency entry was “inactive”.

On to `O=[N+]([O-])c1ccc2ncccc2c1`, for which the Potency entry is “inactive”.

On to `COC1CCC=CO1` (stereo unspecified), for which the Potency entry was “inactive”.
